Only some compounds are listed: those with a hit (about 5.6% of all), similar ones and a draw of the others.
CtBP-E1A inh: inhibitors of CtBP/E1A interaction | AlphaScreen GST-E1A/His-CtBP binding, 1536-well; stronger effect = lower value | activity change, % (test concentration not listed) | hit rate 0.49% among 340,000 | AID 651724; in the data active = activity change below about -65%; inconclusive = mostly about -30% to -63%
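AlphaScreen with 125 nM GST-E1A and 125 nM His-CtBP (5X stocks) in Tris pH 8.0, 300 mM NaCl, BSA, Tween 20, TCEP. Compounds preincubated 2 h at 37 deg C, then glutathione donor/nickel acceptor beads added for 1 h at 37 deg C in dark.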
RORgamma inh: ROR gamma (mouse) transcription inhibition. P51450. Drosophila S2 Gal4-RORgamma UAS-luciferase reporter, 20 h. Potency, µM (titrated, usually from 53.6 µM), without a hit: at the top dose activity change, negative = inhibition, most hits filed as inhibitors. hit rate 5.4% among 310,000; note: potency is the fitted concentration of half-maximal effect; nearly all actives have a fitted effect of over 60% in size
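Schneider cells (Drosophila), stable Gal4 DBD–ROR gamma + UAS-luc; 1 hr cmpd preincubation; Cu2+ induction 700 uM final; 20 hr ambient; luminescence.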
VP16 counter: inhibits Gal4-VP16 luciferase reporter, ROR gamma counter-screen; Drosophila S2 Gal4-VP16 UAS-luciferase, luminescence, 20 h; Potency, µM (doses to about 53.6 µM), for the others: at the highest dose activity, negative = inhibition, hits mostly inhibitors; hit rate 3.5% among 310,000; AID 2546;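 note: Gal4-VP16 expression switched on by copper sulfate through the metallothionein promoter; potency is the fitted concentration of half-maximal effect; nearly all actives have a fitted effect of over 50% in size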
PKM2 act: increases activity of human pyruvate kinase M2. purified PKM2, Kinase-Glo ATP luminescence, activation; response scale: 0% is enzyme alone, no compound. Potency, µM (series often up to 57.5 µM), for inactives: at the top dose activation, actives largely listed as activators. hit rate 0.34% among 260,000. AID 1631; note: potency is the fitted concentration of half-maximal effect; nearly all actives have a fitted effect of over 55% in size
Target sequence (P14618 whole entry, looked up): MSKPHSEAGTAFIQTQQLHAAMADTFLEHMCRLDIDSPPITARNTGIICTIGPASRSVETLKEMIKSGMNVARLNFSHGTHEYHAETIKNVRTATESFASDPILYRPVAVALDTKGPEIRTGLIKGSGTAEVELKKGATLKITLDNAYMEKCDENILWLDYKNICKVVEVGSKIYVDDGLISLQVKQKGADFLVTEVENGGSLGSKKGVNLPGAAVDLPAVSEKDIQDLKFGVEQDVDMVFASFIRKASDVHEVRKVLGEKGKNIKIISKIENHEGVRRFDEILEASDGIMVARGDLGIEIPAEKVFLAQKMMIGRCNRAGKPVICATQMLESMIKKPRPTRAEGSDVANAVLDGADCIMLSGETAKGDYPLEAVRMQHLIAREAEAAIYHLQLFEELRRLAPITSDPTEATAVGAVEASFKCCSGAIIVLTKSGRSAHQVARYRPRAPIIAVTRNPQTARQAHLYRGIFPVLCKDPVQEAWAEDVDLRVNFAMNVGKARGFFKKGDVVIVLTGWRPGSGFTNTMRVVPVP
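Purified hPK-M2 (>95%) run at intermediate activity with 0.1 mM ADP and 0.5 mM PEP in 50 mM imidazole pH 7.2, KCl, MgCl2; 1 h room temperature. ATP formed read by Kinase-Glo luminescence; normalized to uninhibited and no-enzyme controls.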
Six1-Eya2 inh: blocks human Six1 binding to Eya2. activity change, % (concentration not given with the values). hit rate 0.56% among 360,000. AlphaScreen GST-Six1/His-Eya2 binding, biochemical; stronger effect = lower value. AID 651725. Q15475+O00167; in the data active = activity change below about -65%; inconclusive = mostly about -30% to -63%
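GST-Six1 + His-Eya2 (5X stock: 250/500 nM); Tris pH 8.0, 300 mM NaCl, 0.05% BSA, 0.02% Tween 20; GSH donor/Ni acceptor beads; 1 h 37 °C dark; AlphaScreen readout.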
* = called active by the depositor; u = inconclusive; x = no result given; [ ] = remark or other dose. Unless noted, calls come from the whole dose curve; as a rule, active = well fitted curve in the direction sought with a large enough effect; inconclusive = small, poorly fitted or top-dose-only effect, or another doubt; inactive = no such curve, though single readings can be large; an effect the other way counts as inactive or inconclusive. % is set by controls: 0 for no effect and ±100 for the full control effect.

SMILES | CtBP-E1A inh | RORgamma inh | VP16 counter | PKM2 act | Six1-Eya2 inh
O=C(c1cc(-c2ccc(Cl)cc2)on1)N1CCOCC1 | 3 | 10µM* | u | 4% | 4
Cc1cccc(NC(=O)C2CCCC2)c1 | 5 | 39% | -5% | 0% | 5
CCc1ccc(CNC(=O)CC2C(=O)NCCN2Cc2ccccc2F)nc1 (stereo not drawn) | -8 | 10µM* | u | x | -10
COCCN(C(=O)c1ccc(OC2CCN(S(=O)(=O)N(C)C)CC2)cc1)C(C)C | x | 29% | 1% | 1% | 0
COc1ccccc1/C=C\C=N\n1c(-c2ccc(Cl)cc2Cl)n[nH]c1=S | -18 | 7.9µM* | 10µM* | 1% | -11
CCN(CC)C(=S)NC(=O)c1ccc(OC)c(Br)c1 | -3 | 0.35µM* | 0.5µM* | -1% | -22
O=C(CCNC(=O)Cn1ccc2ccccc2c1=O)NCCc1ccc(Cl)cc1 | -4 | 4%[10 µM] | -12% | 0% | -3
Cc1ccc(N2C(=O)c3ccc(C(=O)N4CCN(c5cccc(C)c5C)CC4)cc3C2=O)cc1 | 0 | u | 20µM* | 0% | 0
CC(=O)N1CCN(c2ccccc2NC(=O)c2cccs2)CC1 | -17 | -31% | 3% | -11% | -11
O=C(NC(=S)NCc1ccco1)c1ccccc1 | 13 | 13% | 3% | -2% | 0
Fc1ccc(NC(=S)Nc2cc(-c3ccccc3)[nH]n2)cc1Cl | -7 | 0.79µM* | 1.6µM* | 1% | -1
Oc1ccccc1-c1nnc(COc2ccc(Cl)cc2Cl)o1 | 0 | 2.5µM* | 4.5µM* | 0% | 2
O=C(c1cc(-c2ccc(Cl)c(Cl)c2)on1)N1CCOCC1 | -13 | 9% | 0% | -3% | 7
CC[C@]12c3[nH]c4ccccc4c3CCN1C(=O)C(CC(=O)NCCCN(C)C)C[C@@H]2C(=O)N1CCN(C(=O)c2ccco2)CC1 (stereo partly drawn) | 5 | x | x | x | -1
C[C@@H]1CC2OC(=O)[C@@]3(C)C(=O)CC[C@@](C)(C23)[C@@]1(O)CCc1ccoc1 (stereo partly drawn) | -3 | 3% | -8% | x | 2
Cc1ccc(S(=O)(=O)Nc2cccc3ccc[n+](C)c23)cc1 | x | -12% | -1% | x | x
Cc1cc(C(=O)NNC(=S)NC2CCCCC2)cs1 | 6 | 3.2µM* | u | -9% | 9
CNC(=S)N1CCc2cc(OC)c(OC)cc2C1 | 5 | -6% | 5% | 1% | 6
COc1ccc(-c2nc3cnc(N4CCN(C)CC4)nc3n(CCc3ccccc3)c2=O)cc1 | x | -1% | 0% | x | x
CC(C)CCNC(=S)Nc1ccc(Br)cc1 | 3 | 3.5µM* | 10µM* | 4% | 2
COC(=O)C(=O)C/C(=N/Nc1ncnc2ccccc12)c1ccc(Cl)cc1 | u | 11µM* | u | 2% | u
COc1ccc(C)cc1Nc1n[n+](-c2ccccc2)c(-c2c(Cl)cccc2Cl)s1 | u | 7.1µM* | 16µM* | -1% | u
COC(=O)CCC(=O)Nc1cccc([N+](=O)[O-])c1 | x | -1% | 1% | x | 5
CCN(CC)S(=O)(=O)c1cc(C(=O)Nc2cc(C)[nH]n2)ccc1Cl | 13 | -21% | 2% | x | 16
Cc1noc(/C=C/c2cccnc2)c1[N+](=O)[O-] | 6 | 10µM* | 16µM* | x | 2
SMILES | CtBP-E1A inh | RORgamma inh | VP16 counter | PKM2 act | Six1-Eya2 inh
Cc1[nH]n(C(N)=S)c(=O)c1N=Nc1ccc(S(=O)(=O)N2CCCC2)cc1 | -10 | 0.28µM* | 1.3µM* | 5% | -3
CCC1(c2ccc(OC)cc2)NC(=O)N(CC(=O)c2ccc3c(c2)OCCO3)C1=O (stereo not drawn) | -8 | x | x | x | 7
CC1(C)COC(/C=C/c2cccc([N+](=O)[O-])c2)=N1 | 24 | u | 1.4µM* | -2% | 10
Cc1cccc(N2C(=S)NC3c4cc(Cl)ccc4OC2(C)C3C(=O)N(C)C)c1 (stereo not drawn) | -18 | u | -29% | 1% | -15
O=C(c1cccs1)N1CCN(c2ncc(Br)cn2)CC1 | x | 16% | 1% | -7% | 2
CCCn1c(SCN2C(=O)c3ccccc3C2=O)nc2cc(Cl)ccc2c1=O | -1 | 10µM* | u | -1% | -3
CC(=NNC(=S)N1CCN(C2CCCCCC2)CC1)c1ccccn1 | 0 | x | x | x | -92*
Cc1ccc(C(=O)NC(=S)NCC2CCCO2)cc1[N+](=O)[O-] (stereo not drawn) | 0 | 7.1µM* | u | 0% | -5
CC1(C(=O)NS(=O)(=O)c2cccc(C#N)c2)CCN1C(=O)c1ccco1 (stereo not drawn) | 2 | x | x | x | 12
O=C(N/N=C/c1sc2ccccc2c1O)c1ccccc1 | u | 1.8µM* | 1.6µM* | -13% | -87*
CCn1nc(NC(=O)c2ccccn2)c2cc3cccc(C)c3nc21 | 19 | 3.2µM* | 4µM* | 1% | 18
NS(=O)(=O)c1ccc(NC(=S)Nc2ccc(S(=O)(=O)N3CCCC3)cc2)cc1 | -4 | 3% | -2% | -6% | 8
COc1ccc(CNC(=O)c2nccnc2CO)cc1 | 6 | -7% | 7% | x | 2
CC1=C(C)C(c2ccccc2)NC(=S)N1 (stereo not drawn) | -5 | 5µM* | -93% | 1% | -9
CCC1(CC)N=C(c2ccccc2)C(=S)N1 | x | 3.5µM* | 11µM* | 0% | 1
COc1oc(=O)c2cc(N)ccc2c1Cl | x | 7.9µM* | 14µM* | x | x
O=C(N/N=C/c1ccc([N+](=O)[O-])s1)c1ccccc1 | -6 | 0.79µM* | 1.3µM* | x | -11
O=C(O)c1cccc(NC2=C(Cl)C(=O)c3ccccc3C2=O)c1 | -22 | 11µM* | u | -15% | -16
CN(C)c1ccc(C(=S)NC2CCCCC2)cc1 | -16 | 8.9µM* | 3% | -7% | -12
COc1ccc(S(=O)(=O)N2CCC(NC(=O)OCc3c(Cl)cccc3Cl)CC2)cc1 | -2 | 21% | 10% | u | -6
FC(F)(F)c1ccc(-c2nc(=S)[nH][nH]2)cc1 | -2 | 2.5µM* | -13% | 4% | -4
Cc1cc2c(cc1S(=O)(=O)Nc1cccc(C)c1C)OCC(=O)N2 | 3 | -14% | -11% | u | -4

Bioassay records deposited in PubChem by National Center for Advancing Translational Sciences (NCATS).
